# PrP 5UTR inh: inhibition of PrP 5' UTR reporter expression | cell-based PrP 5' UTR mRNA reporter, plate reader | inhibition, % (no concentration beside the values) | actives 0.35% (n = 340,000); in the data active means inhibition above about 52%; further: 0 = median of the neutral control wells
# Yp Topo-I inh: Yersinia pestis topoisomerase I inhibitors, primary screen, biochemical, cleavage product accumulation, plate reader, single point | Y. pestis Topo-I cleavage product accumulation | activity, % at 10 µM | actives 0.064% (n = 360,000) | DNA topoisomerase I (Yersinia pestis CO92) | AID 504884, 2011; in the data active means activity above about 50%, passing the limit was not always enough; inconclusive means no clear call, values can overlap the other calls
# PrPC surface inh: inhibitors of human cell surface prion protein PrPC, primary screen, cell-based, TR-FRET; AID 720596, 2013; Major prion protein (Homo sapiens), P04156; TR-FRET read-out; actives 0.43% (n = 370,000); inhibition, % at 13.8 µM; in the data active means inhibition above about 24%; further: 0% = median of the test wells and 100% = reference compound wells
# BJeLR lethal: MLPCN primary cell-based screen for lethality selective to Ras in HRASV12 cells | BJeLR (HRASV12) viability, CellTiter-Glo ATP luminescence, 48 h | inhibition, % (no concentration beside the values) | actives 0.17% (n = 300,000) | AID 1554, 2009; in the data active means inhibition above about 50%; inconclusive means no clear call, values can overlap the other calls
# SSB-PriA inh: inhibitors of Klebsiella pneumoniae PriA binding to SSB C-terminal tail, primary screen, biochemical, AlphaScreen. AlphaScreen SSBct-PriA binding, biotinylated peptide. PriA–SSB C-terminal tail interaction (Klebsiella pneumoniae). inhibition, % at 33 µM. AID 1272365, 2023. actives 0.6% (n = 430,000); in the data active means inhibition mostly above about 37%, no sharp cut-off; inactive means mostly below about 20%;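 further: plate controls were negative control peptide for no effect and reference peptide for full effect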
# PfHsp40 rescue: rescue of yeast from PfHsp40 toxicity, primary screen, S. cerevisiae, ATP luminescence | growth rescue, % at 12.5 µM | S. cerevisiae expressing PfHsp40, growth rescue | actives 0.68% (n = 340,000); in the data active means growth rescue above about 28%, passing the limit was not always enough; inconclusive means no clear call, values can overlap the other calls;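 further: yeast W303a lacking pdr1 and pdr3 grown in galactose medium; growth measured after three days at 30 °C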
# PrPC confirm: confirmation of inhibitors of cell surface human prion protein, confirmation, cell-based, TR-FRET | inhibition, % at 13.8 µM | cell surface PrPC level | actives 65% (n = 1,500) | shares compounds with PrPC surface inh | AID 743200, 2013; in the data active means inhibition above about 25%
# LD9 tox: cytotoxicity in LD9 cells, cytotoxicity control for cell surface PrPc inhibitor project, cell-based, luminescence, high throughput. shares compounds with PrPC surface inh. luminescence viability. inhibition, % at 13.8 µM. actives 29% (n = 1,500); in the data active means inhibition above about 9.5%
# Numbers without * were called inactive; u = inconclusive; x = no result given. The list is not random: actives were taken first. Their share in the collection is about 1.7%.
SMILES,PrP 5UTR inh,Yp Topo-I inh,PrPC surface inh,BJeLR lethal,SSB-PriA inh,PfHsp40 rescue,PrPC confirm,LD9 tox
CCOC(=O)c1c(NC(=O)CCCN2C(=O)c3cccc4cccc(c34)C2=O)sc(C)c1C,x,x,x,x,-3,x,x,x
CCCCOc1ccc(C(=O)Nc2cnc(-n3cccn3)nc2)cc1,x,x,x,x,-16,x,x,x
O=C(Cc1cccs1)Nc1cccc(C(=O)Nc2ccco2)c1,-19,4,27*,x,0,0,10,-7
COc1ccc(C(=O)Nc2cccc(C(=O)NCc3ccccc3)c2)cc1,-23,6,16,-2,-11,0,x,x
CCOC(=O)N1CCN(C(=O)COc2ccc3ccccc3c2Br)CC1,-2,35,50*,5,-8,0,79*,-2
CC1=C(C(=O)Nc2cccnc2)C(c2cccnc2)n2nc(-c3cccs3)nc2N1 (stereo not given),-6,-3,-5,-3,-7,1,x,x
Cc1csc(NC(=O)CSc2nc(C(C)C)nc3ccccc23)n1,-18,-4,84*,6,0,6,105*,-5
Cc1nnc2c(SC(C)C)nc3ccccc3n12,-6,5,33*,3,-1,1,47*,-8
S=c1[nH]c2ccccc2n2c(=S)[nH]nc12,-24,11,30*,8,-10,3,59*,0
CN(C)c1ccc(CNS(=O)(=O)c2csc(C(N)=O)c2)cc1,-13,4,4,0,5,-1,x,x
O=C(c1ccc2ccccc2n1)N1CCC(S(=O)(=O)Cc2ccco2)CC1,x,x,x,x,-2,x,x,x
O=S(=O)(Nc1cccc2ccccc12)c1ccccc1,3,3,5,2,0,0,x,x
N#Cc1c(-c2ccccc2)nc(SCC(=O)Nc2ccccc2)[nH]c1=O,-11,-4,28*,x,-21,0,39*,-5
COc1ccc(C(=O)NCc2ccc3c(c2)cc(C)n3C)cc1,-21,22,66*,-7,-5,-1,9,-5
S=c1nc(Cc2ccccc2)[nH]c2ccccc12,1,0,31*,-9,-4,2,26*,-4
CCOc1ccc(OCC)c(S(=O)(=O)N2CCN(c3ccc(C)c(Cl)c3)CC2)c1,x,x,x,x,-20,x,x,x
COc1c(O)cc2oc(-c3ccc(O)cc3)cc(=O)c2c1O,-30,-1,-13,-12,-9,0,x,x
COC(=O)C1=CO[C@@H](C)[C@H]2CN3CCc4c([nH]c5ccccc45)[C@@H]3C[C@H]12,-21,2,25*,x,5,-1,16,-2
CCCc1noc2c1/C(=N\O)CC(c1ccccc1)C2 (stereo not given),-14,6,24*,4,x,0,5,6
Cc1noc(C2CN(C(=O)COc3ccccc3F)C2)n1,x,x,x,x,-11,x,x,x
COc1ccc(NC(=O)Nc2ccc(Cc3ccncc3)cc2)c(OC)c1,-11,0,26*,-2,11,0,21,-6
COc1ccccc1-c1cc2c(SCC(=O)Nc3ccc(C#N)cc3)nccn2n1,x,x,x,x,-2,x,x,x
CO[C@H]([C@H](C)/C=C/N(C)C=O)[C@@H](C)C(=O)CC[C@H](C)[C@H](O)[C@H](C)[C@H]1OC(=O)/C=C/C(C)=C/C[C@H](O)C[C@@H]2C=CC[C@@H](C[C@H](OC)[C@@]3(CO3)[C@@H](OC)C[C@@H](OC)[C@@H]1C)O2,x,x,41*,x,x,x,37*,39*
Cc1cc(N2C(=O)CCS2(=O)=O)cc(C)c1S(=O)(=O)Nc1ccc(F)c(Cl)c1,x,x,x,x,-5,x,x,x
CCN(CC)C(=O)c1cccc(-c2csc(C(C)(O)c3ccncc3)n2)c1 (stereo not given),x,-2,40*,x,x,x,30*,7
SMILES,PrP 5UTR inh,Yp Topo-I inh,PrPC surface inh,BJeLR lethal,SSB-PriA inh,PfHsp40 rescue,PrPC confirm,LD9 tox
CCCCCCCCCCCCCCCCn1cc[n+](C)c1,-24,-17,34*,16,-14,3,49*,42*
Cc1onc(-c2ccccc2Cl)c1C(=O)OCC(=O)N1CCCc2ccccc21,-3,14,30*,-3,-3,1,6,2
O=S(=O)(Cc1ccco1)C1CCN(S(=O)(=O)C2CC2)C1 (stereo not given),x,x,x,x,-8,x,x,x
Cn1c(=O)oc2ccc(S(=O)(=O)N3CCc4ncncc4C3)cc21,x,x,x,x,9,x,x,x
COc1ccccc1-c1ccc(N2CCC(NC(=O)c3sccc3C)CC2)nn1,x,x,x,x,-4,x,x,x
COc1ccc(/C=C2\Sc3ccc(C(=O)N4CCc5ccccc5C4)cc3N(C)C2=O)cc1,x,x,x,10,x,x,x,x
COc1cc(C2c3cc4c(cc3CC3COC(=O)C32)OCO4)cc(OC)c1OC (stereo not given),55,7,12,x,-2,1,x,x
COc1cnc(-c2ccccn2)nc1N(C)C,-42,-11,26*,-8,98*,0,27*,1
COc1cc(OC)cc(C(=O)NCc2ccc3c(c2)cc(C)n3C)c1,-6,1,56*,6,25,1,1,-4
CC1CCN(c2ccc3nnc(CCC(=O)N4CCN(c5ccc(F)cc5)CC4)n3n2)CC1,-19,19,40*,3,1,0,-6,-3
Cc1ccc(S(=O)(=O)NCc2ccc3c(c2)cc(C)n3C)cc1,-47,1,37*,-8,26,0,6,-4
CC(C)(C)OC(=O)N1CCC(N[C@@H](Cc2ccccc2)C(=O)NCCc2c[nH]c3ccccc23)(C(=O)NC2CCCCC2)CC1,x,x,27*,x,x,x,12,-4
CCCOC(=O)c1ccc(NC(=O)COC)cc1,-25,1,1,7,-8,-1,x,x
Cc1cc([N+](=O)[O-])nn1Cc1ccc(C(=O)N/N=C/c2ccc(O)cc2O)cc1,-17,-14,32*,-1,x,3,29*,21*
Oc1ccc(-c2cnc3c(Nc4cccc(OC(F)(F)C(F)F)c4)nccn23)cc1,x,10,25*,x,x,x,25*,-3
CCCC(=O)NC(c1ccc(Cl)cc1Cl)c1ccc2cccnc2c1O (stereo not given),37,12,28*,21,-9,-2,24,12*
CC(=O)Nc1ccc(C(=O)NCCNS(=O)(=O)c2ccc(F)c(C)c2)cc1,x,x,x,x,-20,x,x,x
NC(Cc1ccc(Cl)cc1)c1csc(Nc2ncccn2)n1 (stereo not given),x,6,52*,x,x,x,60*,13*

# Compound activity as filed in PubChem.
